Measured values published in PubChem BioAssay (EPA / NIEHS).
Results filed as inconclusive are left out. Calls of active or inactive are those of the source. Rule for the calls, unless noted: active = hit-call score of the fitted dose curve at least 0.9, where 1 is the maximum; inconclusive = response in the unintended direction; inactive = score below 0.9.

Read-out: not listed separately
Experiment: BSK_3C_Proliferation: Cell Proliferation Assessment in the BioMAP Diversity Plus: 3C Assay (AID 2283006; active = hit-call score of the fitted dose curve at least 0.9, where 1 is the maximum; inactive = score below 0.9;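 for AC50: potency may reflect either rise or fall in cell number versus DMSO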)
Details: primary human endothelial cells (HUVEC)
Procedure, shortened: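 Read-out is total protein by SRB absorbance at 560 nm, taken as a proxy for relative cell number. Primary human umbilical vein endothelium cultured below confluence was dosed for 48 h, TCA-fixed and SRB-stained; curves were fitted bidirectionally versus DMSO.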
In the case of `CCOP(=O)(OCC)SCCSCC`, the outcome is reported as “inactive”. With `N#CCCC(Br)(C#N)CBr` (stereo not given) the AC50 was 1.28 µM (active). For `OC(Cc1ccccc1Cl)(Cn1cncn1)C1(Cl)CC1` (stereo not given), the outcome was “inactive”. For `O=C1C=CC(=O)c2ccccc21`, the AC50 was 0.46 µM (active). In the case of `Cc1ccccc1OP(=O)(Oc1ccccc1)Oc1ccccc1`, the AC50 is reported as 20 µM (active). With `CCCCCCCCCCCCN(C)C` the outcome was “inactive”.

Molecular target: Peroxisome proliferator-activated receptor gamma (Homo sapiens) (UniProt P37231)
Sequence (P37231 whole entry, looked up): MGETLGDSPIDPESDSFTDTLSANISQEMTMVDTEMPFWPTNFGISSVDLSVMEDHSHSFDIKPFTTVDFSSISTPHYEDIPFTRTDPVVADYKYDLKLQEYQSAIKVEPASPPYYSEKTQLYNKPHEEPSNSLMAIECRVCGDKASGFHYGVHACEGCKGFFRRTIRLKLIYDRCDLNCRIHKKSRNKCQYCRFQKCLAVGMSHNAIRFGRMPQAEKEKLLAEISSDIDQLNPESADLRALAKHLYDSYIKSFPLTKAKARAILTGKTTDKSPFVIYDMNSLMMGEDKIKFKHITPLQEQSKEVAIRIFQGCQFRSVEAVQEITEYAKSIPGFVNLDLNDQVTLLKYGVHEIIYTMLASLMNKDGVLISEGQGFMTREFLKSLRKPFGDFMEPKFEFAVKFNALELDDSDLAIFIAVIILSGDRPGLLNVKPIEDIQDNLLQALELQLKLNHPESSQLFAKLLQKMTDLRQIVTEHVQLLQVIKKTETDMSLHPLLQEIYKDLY
Experiment: ATG_PPARg_TRANS: Attagene TRANS-FACTORIAL HepG2 Assay for human Peroxisome Proliferator-activated Receptor-gamma (PPARg) (AID 2283007)
Details: not given
Procedure, shortened: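 Endpoint reflects upward reporter mRNA change versus DMSO controls. Setup: transiently transfected HepG2, GAL4-UAS reporters driven by chimeric NR-Gal4, 24 h incubation, RT-PCR with capillary electrophoresis read-out.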
In the case of `O=C(O)c1cc(I)cc(I)c1I`, the AC50 is reported as 11.9 µM (active). For `C=CCCl`, the outcome was “inactive”. With `COc1ccc(N)cc1` the outcome was “inactive”. With `CC1(C)[C@H](/C=C2\CCSC2=O)[C@@H]1C(=O)OCc1coc(Cc2ccccc2)c1` the AC50 was 1.05 µM (active). With `Nc1cccnc1` the outcome was “inactive”. In the case of `C=CCN=C=S`, the outcome is reported as “inactive”. For `Brc1ccc(Br)cc1`, the outcome was “inactive”. With `C[CH2][Hg][S]c1ccccc1C(=O)O` the AC50 was 3.71 µM (active). For `O=S(=O)(F)C(F)(F)C(F)(F)C(F)(F)C(F)(F)F`, the outcome was “inactive”. With `CCOC(=O)OC1=C(c2cc(C)ccc2C)C(=O)NC12CCC(OC)CC2` (stereo not given) the outcome was “inactive”. For `O=C(CCl)Nc1ccccc1`, the AC50 was 2.7 µM (active). With `C[C@H]1C(=O)O[C@@H]2CCN3CC=C(COC(=O)[C@](C)(O)[C@]1(C)O)[C@H]23` the outcome was “inactive”. With `CCOP(=O)(OCC)SCCSCC` the outcome was “inactive”. With `COC(=O)c1cc(Oc2ccc(Cl)cc2Cl)ccc1[N+](=O)[O-]` the AC50 was 20 µM (active). In the case of `Clc1cc(C(Cl)(Cl)Cl)cnc1Cl`, the outcome is reported as “inactive”. With `C#CCO` the outcome was “inactive”. For `C=CC(=O)OCC(COC(=O)C=C)(COC(=O)C=C)COC(=O)C=C`, the AC50 was 100 µM (active). In the case of `CCCCOC(C)=O`, the outcome is reported as “inactive”. For `c1csc(-c2ccc(-c3cccs3)s2)c1`, the AC50 was 1.7 µM (active). In the case of `OC(Cc1ccccc1Cl)(Cn1cncn1)C1(Cl)CC1` (stereo not given), the outcome is reported as “inactive”. In the case of `C=CC(=O)[O][Sn]([CH2]CCC)([CH2]CCC)[CH2]CCC`, the AC50 is reported as 0.0934 µM (active). In the case of `O=C1C=CC(=O)c2ccccc21`, the AC50 is reported as 5.98 µM (active). For `CCCCCCCCCCCCCCC(Br)C(=O)O` (stereo not given), the AC50 was 11.4 µM (active). With `Brc1c(Br)c(Br)c(Oc2c(Br)c(Br)c(Br)c(Br)c2Br)c(Br)c1Br` the outcome was “inactive”. In the case of `COP(=S)(OC)Oc1cc(Cl)c(I)cc1Cl`, the AC50 is reported as 28.3 µM (active). With `O=C1c2ccccc2C(=O)C1C(=O)C(c1ccccc1)c1ccc(Cl)cc1` (stereo not given) the AC50 was 3.11 µM (active). In the case of `c1cc[c]([Sb]([c]2ccccc2)[c]2ccccc2)cc1`, the AC50 is reported as 23.5 µM (active). With `COc1ccc([N+](=O)[O-])cc1O` the outcome was “inactive”. For `O=C(Nc1ccc(Br)cc1)c1cc(Br)cc(Br)c1O`, the AC50 was 11.7 µM (active).
